The assay deals with T1, ELK4 (Homo sapiens, UniProt P28324-2 1-405).
T1 sequence: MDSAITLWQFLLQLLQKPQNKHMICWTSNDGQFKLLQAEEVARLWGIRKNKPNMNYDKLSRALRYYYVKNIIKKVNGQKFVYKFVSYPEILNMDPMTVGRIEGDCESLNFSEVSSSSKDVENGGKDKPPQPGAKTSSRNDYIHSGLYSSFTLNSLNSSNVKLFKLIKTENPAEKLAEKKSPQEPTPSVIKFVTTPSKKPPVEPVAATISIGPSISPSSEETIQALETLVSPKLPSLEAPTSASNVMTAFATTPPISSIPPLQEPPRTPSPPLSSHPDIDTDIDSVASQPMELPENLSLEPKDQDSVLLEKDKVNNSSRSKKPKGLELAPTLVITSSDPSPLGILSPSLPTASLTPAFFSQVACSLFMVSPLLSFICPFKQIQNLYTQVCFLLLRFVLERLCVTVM
The experiment in a line: DAPPL (digital affinity profiling via proximity ligation, sequencing); 10 mM Tris-HCl pH 7.5, 50 mM NaCl, 1 mM DTT, 4% glycerol, room temperature, 30 min; GST-TFs on glutathione beads, 16-mer random dsDNA library, 0.1% formaldehyde crosslink after washing; high values mean tight binding. Conditions: protein: recombinant; tags: N-terminal GST; dsDNA, one strand shown. A digest of the protocol: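 A tag-only sample was pooled with DNA-barcoded human transcription factors that had been expressed in yeast as GST fusions and captured on glutathione beads. The pools were incubated for 30 min at room temperature with 200 nmole of a random double-stranded 16-mer DNA library in Tris/NaCl/DTT/glycerol buffer, then washed, crosslinked with 0.1% formaldehyde, proximity-ligated (BsaI/T4 ligase, 1 h, 37 °C), PCR-amplified and sequenced on an Illumina NextSeq500. Binding signal is each hexamer's read frequency for a factor divided by its frequency for the tag-only sample.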
For TAAGTA, the binding signal was 1.18 fold enrichment (6-mer frequency, TF over GST control).

Consider TTGATG, for which the binding signal is 1.52 fold enrichment (6-mer frequency, TF over GST control).

As for TTTGCT, the binding signal is 1.36 fold enrichment (6-mer frequency, TF over GST control).

In the case of CCTGCT, the binding signal is 1.73 fold enrichment (6-mer frequency, TF over GST control).

In the case of TTCGAA, the binding signal was 1.2 fold enrichment (6-mer frequency, TF over GST control).

With AATCCT, the binding signal is 1.33 fold enrichment (6-mer frequency, TF over GST control).

Take TCCGCC: the binding signal was 1.45 fold enrichment (6-mer frequency, TF over GST control).

On to ATAACT, for which the binding signal was 1.22 fold enrichment (6-mer frequency, TF over GST control).

Turning to GGCTCA, the binding signal is 1.15 fold enrichment (6-mer frequency, TF over GST control).

On to AACTAG, for which the binding signal was 1.02 fold enrichment (6-mer frequency, TF over GST control).

Turning to ACGTTC, the binding signal was 1.29 fold enrichment (6-mer frequency, TF over GST control).

Regarding GCACTT, the binding signal is 1.62 fold enrichment (6-mer frequency, TF over GST control).

Take CTTGCG: the binding signal was 1.51 fold enrichment (6-mer frequency, TF over GST control).

In the case of TTCATG, the binding signal was 1.32 fold enrichment (6-mer frequency, TF over GST control).

With CCTGGA, the binding signal was 1.38 fold enrichment (6-mer frequency, TF over GST control).

As for CTACTT, the binding signal was 1.87 fold enrichment (6-mer frequency, TF over GST control).

For the sequence CGTTTC, the binding signal was 1.65 fold enrichment (6-mer frequency, TF over GST control).

Regarding TTGGCA, the binding signal is 1.34 fold enrichment (6-mer frequency, TF over GST control).

Consider GCCTCG, for which the binding signal was 1.32 fold enrichment (6-mer frequency, TF over GST control).

CGCTTC: the binding signal was 1.77 fold enrichment (6-mer frequency, TF over GST control).

For the sequence GATCTT, the binding signal is 1.23 fold enrichment (6-mer frequency, TF over GST control).

For TCCGAT, the binding signal is 1.25 fold enrichment (6-mer frequency, TF over GST control).

For AACACT, the binding signal is 1.29 fold enrichment (6-mer frequency, TF over GST control).

Turning to CCGTTT, the binding signal is 1.33 fold enrichment (6-mer frequency, TF over GST control).

With AAACTC, the binding signal was 1.04 fold enrichment (6-mer frequency, TF over GST control).

Turning to ATGGCC, the binding signal was 1.48 fold enrichment (6-mer frequency, TF over GST control).

CTGTAT: the binding signal was 1.29 fold enrichment (6-mer frequency, TF over GST control).

With TTTGCA, the binding signal was 1.3 fold enrichment (6-mer frequency, TF over GST control).

With CTTGAT, the binding signal is 1.43 fold enrichment (6-mer frequency, TF over GST control).

For AAAACC, the binding signal is 1.22 fold enrichment (6-mer frequency, TF over GST control).

GCTACT: the binding signal was 1.38 fold enrichment (6-mer frequency, TF over GST control).

TATCTT: the binding signal is 1.38 fold enrichment (6-mer frequency, TF over GST control).

With CAATTC, the binding signal is 1.25 fold enrichment (6-mer frequency, TF over GST control).

Turning to TAACAC, the binding signal was 1.32 fold enrichment (6-mer frequency, TF over GST control).

In the case of ACGAAA, the binding signal was 1.24 fold enrichment (6-mer frequency, TF over GST control).

With CTGCTC, the binding signal is 1.45 fold enrichment (6-mer frequency, TF over GST control).

With TTTTTG, the binding signal was 1.5 fold enrichment (6-mer frequency, TF over GST control).

With TCTGAA, the binding signal is 1.14 fold enrichment (6-mer frequency, TF over GST control).

Regarding TCCGGT, the binding signal is 3.14 fold enrichment (6-mer frequency, TF over GST control).

Consider TCTGCA, for which the binding signal is 1.43 fold enrichment (6-mer frequency, TF over GST control).

The record behind these values is publication PMC7862700, “An all-to-all approach to the identification of sequence-specific readers for epigenetic DNA modifications on cytosine”.
